From publication PMC7819943, “Rice protein-binding microarrays: a tool to detect cis-acting elements near promoter regions in rice” come the findings set out here.

The full ranking holds about 39,000 sequences; the median of “fluorescence intensity (a.u.)” is about 4,300, and the highest 2% start at about 39,000. This excerpt belongs to a sample that is enriched for the highest values.

This experiment has as its target T1, OsSMF1 (Oryza sativa, UniProt Q6ZLB0 1-436).
T1 sequence: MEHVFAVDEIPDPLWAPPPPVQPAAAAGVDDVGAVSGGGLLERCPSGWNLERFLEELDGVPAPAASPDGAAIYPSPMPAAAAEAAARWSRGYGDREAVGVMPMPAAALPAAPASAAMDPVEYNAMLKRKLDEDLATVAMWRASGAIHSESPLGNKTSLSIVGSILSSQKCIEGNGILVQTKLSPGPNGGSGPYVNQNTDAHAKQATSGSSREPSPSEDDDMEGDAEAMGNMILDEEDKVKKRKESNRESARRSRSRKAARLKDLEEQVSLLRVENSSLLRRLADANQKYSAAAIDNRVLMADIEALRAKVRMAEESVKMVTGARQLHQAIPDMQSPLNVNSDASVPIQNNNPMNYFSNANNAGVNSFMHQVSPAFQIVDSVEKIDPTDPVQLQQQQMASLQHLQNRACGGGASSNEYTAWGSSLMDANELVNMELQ
The experiment is described as follows: protein-binding microarray (RPBM); PBS, 2% BSA, 51.3 ng/ul salmon testes DNA, 50 uM zinc acetate, 200 nM TF, 25 C, 1 h; high values mean tight binding. The note with it: protein: recombinant; tags: N-terminal polyhistidine and DsRed monomer fusion (pET32a); chain copies: 2; label: CyDye5-dUTP incorporated in the synthesized complementary strand; 3' TTTTT single-stranded linker to array surface; dsDNA, one strand shown. In short, it runs like this:
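Binding signal is reported as fluorescence intensity per feature (arbitrary units) from an Axon 4000B scanner. Incubation used 200 nM of each Ni–NTA-purified, N-terminally polyhistidine- and DsRed-fused transcription factor from E. coli BL21-CodonPlus on a double-stranded custom Agilent array for 1 h at 25 °C, with 50 µM zinc acetate in the buffer, followed by washing.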
As for “ACTTGATCAGCACACTCTGGTGACATGACAGCTGTAAAGTCGGAGTCACCTAGTGCAG”, the binding signal is 4180 fluorescence intensity (a.u.).

With “CTTCCTTTGATAATATAATATATAGATAAATTCTCTAAGACGGAGTCACCTAGTGCAG”, the binding signal was 3200 fluorescence intensity (a.u.).

For the sequence “CTAACCACGCCCGCCACGTACGCCGCCTCTGGGACCCCGACGGAGTCACCTAGTGCAG”, the binding signal is 5440 fluorescence intensity (a.u.).

In the case of “CAACATTAGCAATTAAAATTGCGGGTTATTTGTAAAAGTCCGGAGTCACCTAGTGCAG”, the binding signal is 32000 fluorescence intensity (a.u.).

“GCGCTGCCACGAGTGCCCGCGTCATCCCGTCCCCTCGCACCGGAGTCACCTAGTGCAG”: the binding signal was 6120 fluorescence intensity (a.u.).

In the case of “TGTACACGCGCAGGGCGGCCCTGGCGTTGCTGACGTGGCGCGGAGTCACCTAGTGCAG”, the binding signal was 42500 fluorescence intensity (a.u.).

For the sequence “CTCTCCTCTCCTCTTGGTGATGACTGATCGATGACCACCACGGAGTCACCTAGTGCAG”, the binding signal is 4680 fluorescence intensity (a.u.).

With “TCTCCCCAGATTTCCCCTTCCATTCCGCCTCCCGATCGCTCGGAGTCACCTAGTGCAG”, the binding signal is 43300 fluorescence intensity (a.u.).

As to “CCGCTCCGCCTACTCTGGCCACGCGCTGACGCCGCGTCCCCGGAGTCACCTAGTGCAG”, the binding signal is 7060 fluorescence intensity (a.u.).

On to “ATTCGTTATACTAGGTGACATCTCATCTAATATTTGTTTACGGAGTCACCTAGTGCAG”, for which the binding signal is 4270 fluorescence intensity (a.u.).

For the sequence “TCAATAGAAAATAAACTGATTCATGTTAAAACCTTCACACCGGAGTCACCTAGTGCAG”, the binding signal is 46600 fluorescence intensity (a.u.).

“AAACGGATAAGTTAGTAAGTAATTTCTTCCCTCCTAATTTCGGAGTCACCTAGTGCAG”: the binding signal was 45900 fluorescence intensity (a.u.).

On to “TCTCTTCCCCTCTCCGCGCCGCCCTCCGCCCCGCCCGCGGCGGAGTCACCTAGTGCAG”, for which the binding signal is 3270 fluorescence intensity (a.u.).

As for “CTCCAGCATCGCCACCGGGTCCCCGTACGGGTTCTTCGGGCGGAGTCACCTAGTGCAG”, the binding signal was 3620 fluorescence intensity (a.u.).

“GTTGACATATGGATCCTGGTGTTATCGACTCAATGTAGAGCGGAGTCACCTAGTGCAG”: the binding signal was 5150 fluorescence intensity (a.u.).

Take “CTCCGTGAGCCCTTCCTCCTCCGCTCCTCTCCTTTCCGCCCGGAGTCACCTAGTGCAG”: the binding signal was 15600 fluorescence intensity (a.u.).

For the sequence “AACCAGTCGCCGCTCGCCACGTGGCACCCTCCACCTCCCTCGGAGTCACCTAGTGCAG”, the binding signal is 50500 fluorescence intensity (a.u.).

For the sequence “CCACTGGCGACCGCCACGTCGACCTGGCGTGGGACCTCATCGGAGTCACCTAGTGCAG”, the binding signal was 8920 fluorescence intensity (a.u.).

Take “CGGAGAGGGAGAAGGAGAGGAGAGGGGCTGATAGGTGGGGCGGAGTCACCTAGTGCAG”: the binding signal was 3520 fluorescence intensity (a.u.).

“TAGCAGGTTTCCTGCCAACTTGGCACACTTGCTTCGTGGTCGGAGTCACCTAGTGCAG”: the binding signal is 3620 fluorescence intensity (a.u.).

Regarding “ACCGACGTTTAATCCCTGAGAGCCAGCCGTTGGCTGTGTACGGAGTCACCTAGTGCAG”, the binding signal is 65500 fluorescence intensity (a.u.).

Consider “GCTTTACGTCTTGTGTGGAAGAAAGCGGAAAACTATCCAGCGGAGTCACCTAGTGCAG”, for which the binding signal is 3540 fluorescence intensity (a.u.).

As to “GCCATCTGACAACCAGTAAATGTACTGTCCACCGGGCCAACGGAGTCACCTAGTGCAG”, the binding signal is 6470 fluorescence intensity (a.u.).

For “TCTGAGTTACTTCCAAGTTGACTAGTTACCTCTTACTACCCGGAGTCACCTAGTGCAG”, the binding signal is 3260 fluorescence intensity (a.u.).

With “AGATCATTAGTTAGCACATATCATCCACATCATCCTATTTCGGAGTCACCTAGTGCAG”, the binding signal was 5980 fluorescence intensity (a.u.).

For “GCCACGGTCTCGTTGTGATGTTGTGATATTAGGTTCACTGCGGAGTCACCTAGTGCAG”, the binding signal is 46600 fluorescence intensity (a.u.).

Consider “ACAACAGCTCGATCCATCCACGCGCGCGTGACGGCTCGGCCGGAGTCACCTAGTGCAG”, for which the binding signal is 4690 fluorescence intensity (a.u.).

On to “GCGCGCGCCACCGCACCCGCGACGCCGACGTGTTCATGACCGGAGTCACCTAGTGCAG”, for which the binding signal was 5890 fluorescence intensity (a.u.).

For “ATGGGGAATCTGGCACCTTTGGCTACTGGTGATTCAGTGTCGGAGTCACCTAGTGCAG”, the binding signal was 3510 fluorescence intensity (a.u.).

Regarding “TTCAGGATGAATGGTACGTAACATGATAGGACACTATTCACGGAGTCACCTAGTGCAG”, the binding signal is 48700 fluorescence intensity (a.u.).

As for “GTCCATATATCCGATGTGACACGCCAACACTTTTCGTATCCGGAGTCACCTAGTGCAG”, the binding signal is 4090 fluorescence intensity (a.u.).

For “GACTAATCAAACAATTTCCCTCGCTATTAGTCACTGACAGCGGAGTCACCTAGTGCAG”, the binding signal was 3590 fluorescence intensity (a.u.).

With “CTGGGAAATAGTGCTGCAGAGTCACTAGTTAGATCGAAATCGGAGTCACCTAGTGCAG”, the binding signal is 3980 fluorescence intensity (a.u.).

As to “CCATGGCGGGGTGTATTGTTGTTGTATTTGGGGTTCTGGTCGGAGTCACCTAGTGCAG”, the binding signal is 3630 fluorescence intensity (a.u.).

Turning to “TTGGGAGGGAGAGTGGTAAAGGGTGCTGGGGCTTTGGCTGCGGAGTCACCTAGTGCAG”, the binding signal was 4250 fluorescence intensity (a.u.).

On to “CTACATCAGCTATATCTATTGTTGCTCTTACACTAAATTACGGAGTCACCTAGTGCAG”, for which the binding signal was 23700 fluorescence intensity (a.u.).

Turning to “TAAATTTCAAATTCGTGCCACATAGGTCCTTTTCCTCACACGGAGTCACCTAGTGCAG”, the binding signal is 4670 fluorescence intensity (a.u.).

Consider “ATGTCAAGACAACAACAGTTGTAAATGTGATCTGGACATACGGAGTCACCTAGTGCAG”, for which the binding signal was 3540 fluorescence intensity (a.u.).

Regarding “TGCAGATGGTGCTGTGAAAGCTCTTGAACAGCAGGAAGGTCGGAGTCACCTAGTGCAG”, the binding signal was 43400 fluorescence intensity (a.u.).

On to “CACGCGCCGGTGCCTTGCGCCGTCACCGTGCCAGCCCAGCCGGAGTCACCTAGTGCAG”, for which the binding signal was 5670 fluorescence intensity (a.u.).

Consider “AAACAGAGGGGAAGAGAGAGGATCGTCGTCGACGATGATGCGGAGTCACCTAGTGCAG”, for which the binding signal was 3200 fluorescence intensity (a.u.).

For the sequence “TTCGCGCGCCACCTCCTCGCGCTCGCCTGCTTCTTCTCCCCGGAGTCACCTAGTGCAG”, the binding signal was 3380 fluorescence intensity (a.u.).
